# Measured values published in the supplement of paper PMC6555819.
# Tests used:
# Assay in all cases: PBM binding z-score (relative to random genomic background probes); higher = stronger binding; sequences stand for … in GC…GCGATTGACAGCGTAGAATGAAGG
# [1] = test system: FXR:RXRa (NR concentration 270 nM, RXRa partner concentration 90 nM)
# In short: (§1)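 Binding z-scores were set against random background probes. The data came from custom Agilent 4×180K protein-binding microarrays carrying double-stranded probes with 34-nt variable regions, incubated 1 h with ligand-free nuclear receptor dimers. Partner-specific antibodies detected binding, and scanned fluorescence was regression-normalized.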
# [2] = test system: LXRa:RXRa (NR concentration 270 nM, RXRa partner concentration 90 nM)
# In short: as §1
# [3] = test system: LXRa homodimer (NR concentration 270 nM)
# In short: as §1
# [4] = test system: LXRb:RXRa (NR concentration 270 nM, RXRa partner concentration 90 nM)
# In short: as §1
# [5] = test system: LXRb homodimer (NR concentration 270 nM)
# In short: as §1
# [6] = test system: PPARa:RXRa (NR concentration 270 nM, RXRa partner concentration 90 nM)
# In short: as §1
# [7] = test system: PPARg:RXRa (NR concentration 180 nM, RXRa partner concentration 90 nM)
# In short: as §1
# [8] = test system: PPARg:RXRa 270nM:90nM, anti-RXR (NR concentration 270 nM, RXRa partner concentration 90 nM)
# In short: as §1
# [9] = test system: PPARg:RXRa 30nM:10nM, anti-RXR (NR concentration 30 nM, RXRa partner concentration 10 nM)
# In short: as §1
# [10] = test system: PPARg:RXRa 90nM:30nM, anti-RXR (NR concentration 90 nM, RXRa partner concentration 30 nM)
# In short: as §1
# [11] = test system: PPARg:RXRa DBDmut IVT, anti-RXR (DBD mutation: RXRa K156A/R161A, NR concentration 270 nM, RXRa partner concentration 90 nM)
# In short: as §1
# [12] = test system: PPARg:RXRa IVT, anti-PPARg (NR concentration 270 nM, RXRa partner concentration 90 nM)
# In short: as §1
# [13] = test system: PPARg DBDmut:RXRa IVT, anti-PPARg (DBD mutation: PPARg1 K132A/R137A, NR concentration 270 nM, RXRa partner concentration 90 nM)
# In short: as §1
# [14] = test system: PPARg DBDmut IVT, anti-PPARg (DBD mutation: PPARg1 K132A/R137A, NR concentration 270 nM)
# In short: as §1
# [15] = test system: PPARg homodimer (NR concentration 180 nM)
# In short: as §1
# [16] = test system: PXR:RXRa (NR concentration 270 nM, RXRa partner concentration 90 nM)
# In short: as §1
# [17] = test system: PXR homodimer (NR concentration 270 nM)
# In short: as §1
# [18] = test system: RARa:RXR (NR concentration 270 nM, RXRa partner concentration 90 nM)
# In short: as §1
# [19] = test system: RARa homodimer (NR concentration 270 nM)
# In short: as §1
# [20] = test system: RARb:RXRa (NR concentration 270 nM, RXRa partner concentration 90 nM)
# In short: as §1
Sequence,PBM binding z-score [1],PBM binding z-score [2],PBM binding z-score [3],PBM binding z-score [4],PBM binding z-score [5],PBM binding z-score [6],PBM binding z-score [7],PBM binding z-score [8],PBM binding z-score [9],PBM binding z-score [10],PBM binding z-score [11],PBM binding z-score [12],PBM binding z-score [13],PBM binding z-score [14],PBM binding z-score [15],PBM binding z-score [16],PBM binding z-score [17],PBM binding z-score [18],PBM binding z-score [19],PBM binding z-score [20]
ATATGTAGGTTAACGGGTCATTCAGTTTGCGCAT,2.83,3.03,1.03,3.05,0.599,5.14,7.84,6.45,4.4,6.25,8.01,7.92,2.68,1.82,2.04,3.26,3.42,3.42,1.02,2.54
GCTCGCAGGCCATTTGGGTCACTCAATGACGGGC,0.079,0.0243,-0.668,0.0952,-1.06,1.29,0.381,0.415,-0.625,-0.441,1.09,1.56,-1.82,-1.26,0.213,0.621,0.71,0.492,-0.566,1.72
CCTAGTTGGTCAGGAGGTCACCCACCGGATATGA,3.56,3.31,1.59,3.13,0.503,4.04,2.76,3.87,1.01,2.98,0.575,3.28,-0.921,-0.185,3.43,4.07,1.23,4.11,1.53,3.61
CTCGAAAGGGCGGTTGAGGTGAGTATACGGATAA,1.23,-0.197,-0.251,-0.253,-0.452,0.0374,0.00915,-0.518,-0.508,-0.301,-0.112,-0.15,0.116,0.0622,0.247,0.233,0.128,0.395,-0.275,1.08
CTCGATAGGTCGTGCTCAGGTGAGTATACCAAAC,0.909,0.843,-0.342,0.951,-0.454,1.82,0.11,0.394,-0.186,-0.0239,0.241,0.78,-0.285,0.141,0.257,0.623,-0.52,1.44,-0.705,1.77
AGAATGAGGTTATTAAGATCAGGGAGTTGCGGTC,1.77,1.34,0.175,1.29,0.183,2.49,1.37,2.07,0.61,1.5,3.18,2.67,0.214,0.57,0.895,1.46,0.973,1.44,0.946,1.4
CCTAGTTGGTCAGGAGGTCACACAGCGGATATGA,4.26,3.54,2.17,3.55,0.887,4.36,3.51,4.15,1.76,3.56,1.92,3.62,0.997,0.401,5.93,4.51,2.55,5.39,3.77,3.81
CAAACTAGGTCACCGGAAGGTCACAGTCCGCATG,6.17,5.52,4.03,4.77,1.26,5.9,9.97,7.71,6.06,7.55,8.58,9.08,2.66,1.61,8.88,5.64,1.29,7.62,3.12,5.42
GCTCGTAGATCAAGGTTAAGAAAGACTAAGCTAA,-0.496,0.698,-0.704,0.341,-1.05,1.03,-0.16,0.485,-0.162,0.0383,-0.49,-0.249,-1.42,-0.839,-1.01,0.125,-0.272,0.412,-0.428,0.601
ATATGTAGGTTATCGGGTCAGTCAGTTTGCGCAT,2.15,2.12,0.91,1.91,1.49,4.28,6.83,5.81,3.11,5,7.7,7.77,4.15,2.31,2.57,2.53,2.52,2.6,1.19,2.55
ACTCGGAGGAAAAAGGTCAGAGCTACGCCAGTGA,2.49,3,0.501,2.45,-0.26,3.73,2.6,3.2,1.2,2.74,-0.318,1.1,0.319,-0.672,1.74,2.65,0.00836,3.29,1.23,3.88
TCATATAGGTAAAGGTGCAAGTCGAACGATATGA,0.551,0.493,-0.176,0.57,-0.374,2.77,4.36,5.55,4.82,5.79,3.53,3.68,0.688,1.15,0.555,0.241,0.116,0.949,0.796,0.566
GCTAGTTGGTCTGTAAAAGGTCACACACCGGTCG,3.27,4.45,4.26,3.98,0.57,4.33,2.5,4.63,2.19,4.12,0.547,2.28,0.389,-0.363,4.38,4.79,1.16,5.54,1.67,3.87
GCATATAGGTAATACAAGGTGAAACTCCGATTGT,1.27,2.79,0.554,0.988,-0.38,1.83,1.5,1.04,0.514,0.842,4.64,3.25,1.19,0.842,0.705,0.857,-0.379,1.52,0.524,0.667
